Test results taken from the supplement of paper PMC3334620.
In all, about 33,000 sequences were measured (“E-score (-0.5 to 0.5)”: median about -0.04, highest 2% from about 0.36 on). The entries come from a sample that favours the highest values as a whole.

Molecular target: T1, Hmlalpha2 (UniProt P0CY09)
T1 sequence: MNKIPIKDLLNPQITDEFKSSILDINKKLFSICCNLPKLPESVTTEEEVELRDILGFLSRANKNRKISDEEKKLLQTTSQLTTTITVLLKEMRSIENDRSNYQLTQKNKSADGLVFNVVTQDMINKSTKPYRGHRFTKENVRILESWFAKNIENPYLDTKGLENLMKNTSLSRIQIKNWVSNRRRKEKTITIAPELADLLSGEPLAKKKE
Assay: PBM E-score (8-mer binding enrichment) (E-score (-0.5 to 0.5)); higher = stronger / more preferred TF binding
Conditions: protein concentration: 200 nM; construct: GST-full length
How it was run: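 Using PURExpress in vitro transcription/translation, GST-tagged yeast transcription factors were made in full-length or DNA-binding-domain form. These were applied at about 100-200 nM to double-stranded universal all-10-mer Agilent arrays, and bound protein was detected with fluorescent anti-GST. Scans were normalised with masliner before the Universal PBM Analysis Suite assigned E-scores to ungapped eight-base words pooled with their reverse complements.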

Sequence	PBM E-score
ACATAGGG	0.251
AATACTCA	0.18
GCATGACA	0.188
GTAAAAAA	0.286
CAGAGCTC	-0.142
AAACGTGG	-0.0689
GCTGTGAA	0.0585
ATGGCGCC	-0.249
CAACTACA	0.316
ACACATGG	0.21
CGTAACGC	0.193
CCACATAG	-0.105
AGATGTAG	0.094
CGCGTTAC	0.212
GGCGTGCA	-0.128
CCCACCAC	-0.191
CTTATGTC	0.117
ATCTGCCA	-0.149
ACGTTAGA	0.146
AGGTAAAC	0.26
GGTAAACA	0.333
ATGTTTCC	0.0968
CTGTACAA	0.288
TCACAACA	0.324
ACTGCTTG	-0.00682

Sequence	PBM E-score
GTTACACA	0.435
ACACACAC	0.326
ATGTGTTG	0.39
TAGGAGAA	0.122
GCGATGTA	0.366
CGTATGTA	0.356
AAATGTAG	0.113
GTATAAAA	0.282
CTCGTCAC	-0.0377
TGATCAAA	-0.137
AATACACA	0.467
CAATCGGC	-0.156
AAACACGA	0.383
GCGCACAC	-0.189
AGTGGATG	-0.0671
CACATAGG	0.0614
ATTACATC	0.445
CGCATGGA	-0.0665
AGAATCTC	-0.015
CACGTGAA	0.108
GACAGGCC	-0.143
TCTTTAAA	0.0801
GCATGGTA	0.189
TATCACGA	0.00013
AGGAAAGG	-0.238

Sequence	PBM E-score
CGTTGTAA	0.368
GCTCTCCC	-0.266
GATGTACA	0.379
GTGATGTA	0.382
ATGTAAAG	0.473
TGCTTACA	0.305
AGGGTGAC	-0.182
ACGTATTA	0.345
GCTGCAGC	-0.305
ATGACACG	0.404
CAACGGTC	-0.0538
AATCATGA	0.0793
AAACACAG	0.318
AAGTTGCA	0.109
AGTCTATC	-0.0461
GACCGTCC	-0.302
CAATTACG	0.349
ATACAGAA	0.199
ACACATAA	0.364
ACCACGGT	-0.134
ACATGGCG	0.324
GATAAGTA	0.0843
GCTAACAC	0.366
AAATGTTG	0.0925
ATACACAA	0.42

Sequence	PBM E-score
AGGTGTTA	0.256
AGATGTAA	0.382
CGTGTTAG	0.431
ACTACAGA	0.119
CCCTCAGA	-0.285
GTTAACTA	0.362
AAACGTGT	0.375
ATGTCAAT	0.4
AGCATGAT	0.0873
GAATTACC	0.107
ACGTAATA	0.431
ATGTAAGA	0.433
ATGTAAAT	0.477
AAGACGAT	0.0721
AAATACGT	0.246
AGCATGTG	0.22
AGTGCCAG	-0.0844
AAATATTA	0.317
CCCTACAC	0.247
CCAGGAGG	-0.191
GCGAAACC	0.104
ACACACAT	0.379
CCCAAGCG	-0.19
CTAATACA	0.342
TAAGCAGA	0.00375

Sequence	PBM E-score
CATTAACC	0.128
ATTACGCG	0.467
AGCGTTGG	-0.0565
GCATGTCA	0.36
ACCCTGAT	-0.3
GGTTGTAA	0.342
AAGTGTAC	0.0982
AATTACCA	0.273
TACAAGGA	0.291
CACTAGGA	-0.225
CCCAGAAA	-0.0348
CCTTACAC	0.334
AACGTGTG	0.233
ATTAGTAA	0.206
GGAAACAC	0.119
CGCCACCG	-0.296
CTTGTGAA	0.182
TAACTACA	0.378
CGCGCACA	0.133
GCATTTCA	-0.082
GCTCCAGA	-0.207
ATATCTCG	-0.151
ATGTTACG	0.351
AAGCATGG	-0.112
CTGTAAAA	0.359

Sequence	PBM E-score
CAGGGGCG	-0.0915
CTTGTTAA	0.414
TATGTACA	0.429
GTTGCGTA	0.378
ATACATAA	0.392
ATGTTATC	0.401
GATGTTAC	0.304
CCGTTTAC	0.259
AAAGCGAC	0.0782
TGGCGTAA	0.108
GAGTTCGC	-0.169
AAGTTCCC	-0.296
AGTACAAT	0.25
CTATGCTC	-0.27
TAATACAA	0.375
CTATTGCA	0.117
CCAATACA	0.313
AAACATGC	0.37
CTTGCCTA	-0.112
AACTCACT	0.0592
ACTACAAG	0.267
GAACACGC	0.299
ACCCTAAA	-0.212
ACTACACA	0.406
TCCTATCA	-0.172

Sequence	PBM E-score
AGACTGGA	-0.0528
AGTGTAAC	0.198
GGTGGGGA	-0.0925
ATACATGC	0.427
CTTGACTC	-0.216
GCATTAGA	0.0569
AACTAGGG	-0.094
GTACATGA	0.426
GGGTTGGA	-0.133
GAACGATC	-0.0263
TCACAGCA	0.0289
ATGTACCC	0.148
CCTAGGAA	-0.125
CCTTCAAC	0.058
ATTAAAAA	0.249
ACTGTAAA	0.222
AGAAAGTG	-0.223
TGAATAAA	0.245
GCCCCTCC	-0.277
CGTACCTA	-0.0874
AAATACTT	0.208
CTTGAGGA	-0.227
GGAAGCTA	-0.236
GCTGTGTA	0.437
CTGTAGAA	0.161

Sequence	PBM E-score
CAACCACG	0.111
CCACATGG	-0.0738
GTGTCAAA	0.382
CTGTACAG	0.0499
CCGCTCCC	-0.362
CACATCCC	-0.0137
GTGCGTGA	0.192
CCAACATA	0.314
CCACGACC	-0.0888
CGCCACAG	-0.0887
CTGTTGAA	0.259
CCTCTTCG	-0.127
CAAACATG	0.34
ATGTACAA	0.433
CGACACGC	0.243
ACACGCCT	0.374
CAATACAC	0.431
ATAGTTCG	0.0279
CCAATGCG	-0.181
GTTCTAGA	-0.00839
TACACACA	0.43
CCAACCCG	-0.242
GTGTACTA	0.311
ACACGCCA	0.311
ACTTACAC	0.378

Sequence	PBM E-score
CTGTACAC	0.291
GCGTATAA	0.337
CAAAACAG	0.124
GTTAACCA	0.285
GCCTGCCA	-0.0217
GCCTGTTA	0.139
CCCTATCG	-0.272
AATCGGGG	-0.203
ATTAACGA	0.317
GTTACGTA	0.293
ACACGGAA	0.376
CCCGTGTA	0.451
ACATGGGA	0.33
CACACAAA	0.126
CGCGGCCC	-0.135
AGTGTTTA	0.299
ATACCTGG	-0.252
CAATGTAC	0.217
GTGTATTA	0.421
AGATTACT	0.141
ATATGTAA	0.416
TCAACACA	0.43
CCCCCGCG	-0.241
CTTCTGCA	-0.0586
CACATGAG	0.0365
